Where “and” joins values, the source holds several entries; their conditions need not be identical. Equal entries are not always repeated. Results filed as inconclusive are left out. Some structures have more than one record in an assay (separate samples or runs), and their calls can disagree. Calls of active or inactive are those of the source. Unless noted, calls come from the whole dose curve.
Experiments:
[1] = Nuclear factor erythroid 2-related factor 2/antioxidant responsive element (Nrf2/ARE) small molecule agonists: qHTS cell viability counter screen in human keratinocytes (AID 1919968; active = well fitted curve in the direction sought with a large enough effect in the repeat runs; an effect the other way counts as inactive or inconclusive; note: nearly all actives have a fitted effect of over 55% in size)
Summary of the method: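 HaCaT ARE reporter line, 1,500 cells/well; 5 h settle, 37 C/5% CO2; cpd in DMSO pinned; 23 h exposure; CellTiter-Fluor, 1 h; fluorescence.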

[2] = Nuclear factor erythroid 2-related factor 2/antioxidant responsive element (Nrf2/ARE) small molecule agonists: luciferase reporter gene qHTS assay in human keratinocytes (AID 1919969); note: nearly all actives have a fitted effect of over 35% in size
[3] = target: Gonadotropin-releasing hormone receptor (Homo sapiens) (UniProt P30968); test: Human gonadotropin-releasing hormone receptor (GnRHR) small molecule agonists, calcium flux assay in GnRHR-HEK293 cells (AID 1920063); note: nearly all actives have a fitted effect of over 35% in size
Summary of the method: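 GnRHR-HEK293, 1500 cells/well, 18 h 37 C/5% CO2; Ca dye 1 h 37 C; cpd pinned (DMSO), agonist mode; kinetic FL 480/540, 3 min, 1 s reads; 15 conc, n=3.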

[4] = target: KiSS-1 receptor (Homo sapiens) (UniProt Q969F8); test: Human kisspeptin (KISS1R) small molecule agonists, calcium flux assay in KISS1R-HEK293 cells (AID 1920064; active = well fitted curve in the direction sought with a large enough effect in the repeat runs; an effect the other way counts as inactive or inconclusive)
Summary of the method: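 Stable human KISS1R HEK293 line; 18 h plating, 37 C/5% CO2; calcium dye 1 h 37 C; compound pin transfer; kinetic fluorescence Ex/Em 480/540, 3 min.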

[5] = G protein-coupled receptor (GPCR) small molecule agonists, calcium flux assay: HEK293 wild type cell line counter screen (AID 1920065)
Summary of the method: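 Kinetic fluorescence at Ex/Em 480/540, recorded every second over 3 min, served as the read-out after compound addition. Each compound was tested at 15 concentrations in triplicate on cells pre-loaded with calcium dye for 1 h.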

[6] = p53 small molecule agonists, cell-based qHTS assay with human liver microsomes (AID 1963577);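 note: p53 response element beta-lactamase reporter cells with liver microsomes plus NADPH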
Summary of the method: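 p53RE-bla cells; 5 h settle, 37 C/5% CO2; cpd + HLM 0.5 mg/mL + NADPH 0.5 mg/mL (final); 16 h 37 C; LiveBLAzer 2 h RT dark; fluorescence readout.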

[7] = p53 small molecule agonists, cell-based qHTS assay with rat liver microsomes (AID 1963578)
Summary of the method: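 Rat liver microsome activation: microsomes 0.5 mg/mL, NADPH 0.5 mg/mL final; p53RE-bla cells, 16 h 37 C; LiveBLAzer readout, 2 h RT dark.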

[8] = p53 small molecule agonists, cell-based qHTS assay with human liver microsomes: qHTS cell viability counter screen (AID 1963579); note: nearly all actives have a fitted effect of over 45% in size
Summary of the method: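 Luminescent CellTiter-Glo read-out, 30 min at room temperature, gauged cytotoxicity in p53RE-bla cells exposed 16 h at 37 C to DMSO-dissolved compounds with metabolic activation by human liver microsomes and NADPH, each 0.5 mg/mL final.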

[9] = p53 small molecule agonists, cell-based qHTS assay with rat liver microsomes: qHTS cell viability counter screen (AID 1963580); note: nearly all actives have a fitted effect of over 45% in size
Summary of the method: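 p53RE-bla HCT-116 cells (4,000/well) rested 5 h at 37 C, then given Tox21 compounds in DMSO with rat liver microsomes (0.5 mg/mL final) plus NADPH (0.5 mg/mL final) for 16 h at 37 C. Viability read by CellTiter-Glo luminescence after 30 min at room temperature.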

[10] = p53 small molecule agonists, cell-based qHTS assay: qHTS cell viability counter screen (AID 1963581); note: nearly all actives have a fitted effect of over 45% in size; note: potency is the fitted concentration of half-maximal effect
Summary of the method: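 HCT-116 p53RE-bla cells, 4,000/well, plated 5 h before compound pin transfer; 16 h at 37 C; bla substrate 2 h RT; then CellTiter-Glo, 30 min RT, luminescence.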

[11] = p53 small molecule agonists, cell-based qHTS assay (AID 1963582; active = well fitted activation curve with a large enough effect in the signal ratio in the repeat runs, not every such curve was filed as active; the % refers to the signal ratio)
Summary of the method: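 Reporter line: p53RE-bla. Pre-incubation 5 h, 37 C, 5% CO2; compound (DMSO, pin tool) 16 h, 37 C; B/G FRET substrate 2 h RT; fluorescence intensity read.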

[12] = target: 5-hydroxytryptamine receptor 2A (Homo sapiens) (UniProt P28223); test: 5-hydroxytryptamine receptor 2A (HTR2A) small molecule antagonists, cell-based qHTS assay (AID 1963586); note: nearly all actives have a fitted effect of over 45% in size
Summary of the method: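 Antagonist-mode intracellular calcium assay: DOI (4 nM) added after 5 min compound pre-incubation at room temperature to dye-loaded HTR2A-CHO cells. Fluorescence followed for 3 min, sampled every second.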

[13] = target: 5-hydroxytryptamine receptor 2A (Homo sapiens) (UniProt P28223); test: 5-hydroxytryptamine receptor 2A (HTR2A) small molecule agonists, cell-based qHTS assay (AID 1963587); note: nearly all actives have a fitted effect of over 30% in size
Summary of the method: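 HTR2A-CHO cells, plated 18 h at 37 C/5% CO2, dye-loaded 1 h at 37 C; compounds in DMSO added by pin tool (agonist mode). Intracellular calcium flux read as kinetic fluorescence on FDSS over 2 min at 1 s intervals.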

[14] = target: Muscarinic acetylcholine receptor M1 (Homo sapiens) (UniProt P11229); test: Cholinergic receptor muscarinic 1 (CHRM1) small molecule antagonists, cell-based qHTS assay (AID 1963588); note: nearly all actives have a fitted effect of over 40% in size
Summary of the method: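 CHRM1-CHO calcium-flux assay, antagonist mode. Cells were seeded 18 h, dye-loaded 1 h at 37 C and given compound for 5 min at RT, then acetylcholine was added at 50nM. FDSS fluorescence was read 3 min; 15 concentrations, three runs.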

[15] = cAMP Responsive Elements (CRE) small molecule agonists, cell-based qHTS assay (AID 1963590)
Summary of the method: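 HEK 293T CRE-bla, 2,000 cells/well, 18 h preincubation 37 C/5% CO2; cpds (DMSO) pinned, 3 h; LiveBLAzer B/G FRET substrate, 2 h RT.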

[16] = cAMP Responsive Elements (CRE) small molecule antagonists, cell-based qHTS assay (AID 1963591; active = well fitted inhibition curve with a large enough effect in the signal ratio in the repeat runs, not every such curve was filed as active; the % refers to the signal ratio)
Summary of the method: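 Beta-lactamase reporter read by FRET substrate (LiveBLAzer B/G) after 2 h at room temperature. CRE-bla HEK293T cells had received compound plus 0.25 uM (final) NKH477 for 3 h at 37 °C.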

[17] = target: Beta-2 adrenergic receptor (Homo sapiens) (UniProt P07550); test: Adrenergic beta2 receptor (ADRB2) small molecule antagonists, cell-based qHTS assay (AID 1963592); note: series mostly up to about 92 µM; nearly all actives have a fitted effect of over 50% in size
Summary of the method: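 Cells (CHO, stable ADRB2 overexpression) incubated 18-20hr at 37C; compounds added from DMSO; agonist mix (1nM isoproterenol, 100uM IBMX, 25uM Ro-20-1724) added; 0.5hr RT; d2-cAMP and anti-cAMP-cryptate added; 1hr RT; 665/615 nm read.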

[18] = target: D(2) dopamine receptor (Homo sapiens) (UniProt P14416); test: Dopamine D2 receptor (DRD2) small molecule agonists, cell-based qHTS assay (AID 1963594); note: nearly all actives have a fitted effect of over 35% in size
Summary of the method: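 HEK293 cells stably expressing DRD2 were cultured 24 h at 37 C, then given Ro20-1724 (0.1 mM final) and compounds for 10 min at room temperature. NKH477 (200nM) was then added for 30 min. cAMP was read by HTRF.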

[19] = target: D(2) dopamine receptor (Homo sapiens) (UniProt P14416); test: Dopamine D2 receptor (DRD2) small molecule antagonists, cell-based qHTS assay (AID 1963595; active = well fitted inhibition curve with a large enough effect in the signal ratio in the repeat runs, with a control signal flat; the % refers to the signal ratio)
Summary of the method: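 HEK293 cells stably expressing DRD2 were preincubated with 0.1 mM Ro20-1724, then with compound for 10 min at room temperature. Cells were stimulated with 200 nM NKH477 plus 12 nM quinpirole for 30 min, and cAMP was read by HTRF.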

[20] = target: Muscarinic acetylcholine receptor M1 (Homo sapiens) (UniProt P11229); test: Cholinergic receptor muscarinic 1 (CHRM1) small molecule agonists, cell-based qHTS assay (AID 1963589); note: nearly all actives have a fitted effect of over 35% in size
Summary of the method: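 Human M1 in stable CHO line; 18 h plating, 1 h dye load 37 C; cpd added (agonist mode); Ca2+ fluorescence kinetic read, 1 s intervals; 15 conc, 3 runs.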
% is set by controls: 0 for no effect and ±100 for the full control effect.

Beta-2 adrenergic receptor (Homo sapiens), sequence (P07550 whole entry, looked up): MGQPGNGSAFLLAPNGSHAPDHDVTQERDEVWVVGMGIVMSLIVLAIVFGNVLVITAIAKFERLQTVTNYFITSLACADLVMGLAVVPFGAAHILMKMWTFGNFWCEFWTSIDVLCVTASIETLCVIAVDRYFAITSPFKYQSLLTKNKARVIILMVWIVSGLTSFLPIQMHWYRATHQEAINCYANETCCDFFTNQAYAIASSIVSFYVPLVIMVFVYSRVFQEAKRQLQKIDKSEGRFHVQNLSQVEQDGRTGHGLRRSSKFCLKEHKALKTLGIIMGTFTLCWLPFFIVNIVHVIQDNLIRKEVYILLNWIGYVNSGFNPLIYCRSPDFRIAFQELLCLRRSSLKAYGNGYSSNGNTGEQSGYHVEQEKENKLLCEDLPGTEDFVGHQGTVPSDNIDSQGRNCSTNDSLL
KiSS-1 receptor (Homo sapiens), sequence (Q969F8 whole entry, looked up): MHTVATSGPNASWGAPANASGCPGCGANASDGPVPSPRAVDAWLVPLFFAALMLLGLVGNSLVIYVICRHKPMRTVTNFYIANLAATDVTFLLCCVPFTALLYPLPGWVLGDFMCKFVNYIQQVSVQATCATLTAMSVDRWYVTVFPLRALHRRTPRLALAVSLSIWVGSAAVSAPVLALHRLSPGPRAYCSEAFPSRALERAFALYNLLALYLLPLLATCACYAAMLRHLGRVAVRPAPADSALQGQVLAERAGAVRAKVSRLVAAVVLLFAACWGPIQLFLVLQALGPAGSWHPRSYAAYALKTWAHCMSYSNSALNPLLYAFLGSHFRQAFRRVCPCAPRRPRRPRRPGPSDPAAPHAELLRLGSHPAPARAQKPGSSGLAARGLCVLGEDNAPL
5-hydroxytryptamine receptor 2A (Homo sapiens), sequence (P28223 whole entry, looked up): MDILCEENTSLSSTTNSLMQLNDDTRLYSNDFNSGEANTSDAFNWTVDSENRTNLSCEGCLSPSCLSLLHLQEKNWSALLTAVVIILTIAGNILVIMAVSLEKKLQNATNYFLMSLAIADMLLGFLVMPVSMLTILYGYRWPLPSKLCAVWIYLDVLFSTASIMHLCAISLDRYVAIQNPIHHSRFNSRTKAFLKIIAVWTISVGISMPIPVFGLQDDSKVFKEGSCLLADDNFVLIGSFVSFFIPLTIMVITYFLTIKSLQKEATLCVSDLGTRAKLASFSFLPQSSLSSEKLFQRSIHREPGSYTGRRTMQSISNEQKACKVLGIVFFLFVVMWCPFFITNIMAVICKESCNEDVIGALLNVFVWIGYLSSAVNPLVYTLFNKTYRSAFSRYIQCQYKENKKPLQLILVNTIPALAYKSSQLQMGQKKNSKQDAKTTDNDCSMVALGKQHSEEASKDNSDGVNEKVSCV
Muscarinic acetylcholine receptor M1 (Homo sapiens), sequence (P11229 whole entry, looked up): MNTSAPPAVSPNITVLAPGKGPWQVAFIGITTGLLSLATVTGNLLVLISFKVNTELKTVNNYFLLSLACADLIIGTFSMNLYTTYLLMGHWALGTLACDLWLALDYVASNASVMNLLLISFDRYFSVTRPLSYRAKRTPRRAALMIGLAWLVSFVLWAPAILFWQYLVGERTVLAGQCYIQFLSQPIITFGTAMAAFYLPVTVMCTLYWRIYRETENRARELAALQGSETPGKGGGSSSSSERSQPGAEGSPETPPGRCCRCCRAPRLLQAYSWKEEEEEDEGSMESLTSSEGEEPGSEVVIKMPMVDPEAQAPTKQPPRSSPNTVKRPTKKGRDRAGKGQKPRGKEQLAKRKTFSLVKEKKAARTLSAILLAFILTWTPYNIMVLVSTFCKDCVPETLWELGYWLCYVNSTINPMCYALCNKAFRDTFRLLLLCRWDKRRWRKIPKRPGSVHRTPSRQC
D(2) dopamine receptor (Homo sapiens), sequence (P14416 whole entry, looked up): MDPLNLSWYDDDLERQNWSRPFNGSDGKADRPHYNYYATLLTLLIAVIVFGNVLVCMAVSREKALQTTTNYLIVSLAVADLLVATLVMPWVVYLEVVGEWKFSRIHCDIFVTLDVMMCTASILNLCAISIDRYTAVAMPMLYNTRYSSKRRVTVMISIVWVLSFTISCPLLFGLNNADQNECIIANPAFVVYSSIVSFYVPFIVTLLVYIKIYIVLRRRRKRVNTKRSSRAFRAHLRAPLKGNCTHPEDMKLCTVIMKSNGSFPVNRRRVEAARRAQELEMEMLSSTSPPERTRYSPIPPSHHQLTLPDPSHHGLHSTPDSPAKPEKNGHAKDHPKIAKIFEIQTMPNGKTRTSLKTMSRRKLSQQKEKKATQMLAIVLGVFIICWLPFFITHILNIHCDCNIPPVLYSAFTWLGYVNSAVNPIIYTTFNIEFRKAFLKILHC
Gonadotropin-releasing hormone receptor (Homo sapiens), sequence (P30968 whole entry, looked up): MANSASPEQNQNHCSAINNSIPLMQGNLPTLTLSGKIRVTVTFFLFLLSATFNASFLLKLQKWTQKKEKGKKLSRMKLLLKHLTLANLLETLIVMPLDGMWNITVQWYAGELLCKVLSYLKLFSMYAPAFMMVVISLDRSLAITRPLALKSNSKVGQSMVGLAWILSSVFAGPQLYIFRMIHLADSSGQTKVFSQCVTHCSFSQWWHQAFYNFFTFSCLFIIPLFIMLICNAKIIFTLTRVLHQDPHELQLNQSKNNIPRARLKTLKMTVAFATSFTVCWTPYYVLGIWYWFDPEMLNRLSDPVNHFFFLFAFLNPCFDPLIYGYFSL

Nc1cc([N+](=O)[O-])ccc1O
inactive and 362 nM (active): Potency [10]
inactive: Potency [1] | Potency [2] | Potency [3] | Potency [4] | Potency [5] | Potency [6] | Potency [7] | Potency [8] | Potency [9] | Potency [11] | Potency [12] | Potency [13] | Potency [14] | Potency [15] | Potency [16] | Potency [17] | Potency [18] | Potency [19]

CN1CCCC1
inactive: Potency [1] | Potency [2] | Potency [3] | Potency [4] | Potency [5] | Potency [6] | Potency [7] | Potency [8] | Potency [9] | Potency [10] | Potency [11] | Potency [12] | Potency [13] | Potency [14] | Potency [20] | Potency [16] | Potency [17] | Potency [18] | Potency [19]

NS(=O)(=O)c1ccccc1OC(F)(F)F
inactive: Potency [1] | Potency [2] | Potency [3] | Potency [4] | Potency [5] | Potency [6] | Potency [7] | Potency [8] | Potency [9] | Potency [10] | Potency [11] | Potency [12] | Potency [13] | Potency [14] | Potency [20] | Potency [16] | Potency [17] | Potency [18] | Potency [19]

CCn1cc(C(=O)O)c(=O)c2cc3c(cc21)OCO3
inactive: Potency [1] | activity, positive = activation [2] -1.35% [at 19 µM] | Potency [3] | Potency [4] | Potency [5] | Potency [6] | Potency [7] | Potency [8] | Potency [9] | Potency [10] | Potency [11] | Potency [12] | Potency [13] | Potency [14] | Potency [20] | activity change, negative = inhibition [16] -7.86% [at 18.9 µM] | Potency [17] | Potency [18] | Potency [19]

O=S(=O)(O)c1cc(O)c(O)c(S(=O)(=O)O)c1
inactive: Potency [1] | Potency [2] | Potency [3] | Potency [4] | Potency [5] | Potency [6] | Potency [7] | Potency [8] | Potency [9] | Potency [10] | Potency [11] | Potency [12] | Potency [13] | Potency [14] | Potency [15] | Potency [16] | Potency [17] | Potency [18] | Potency [19]

CO/N=C(/C(=O)N[C@@H]1C(=O)N2C(C(=O)O)=C(COC(N)=O)CS[C@H]12)c1ccco1
inactive: Potency [1] | Potency [2] | Potency [3] | Potency [4] | Potency [5] | Potency [6] | Potency [7] | Potency [8] | Potency [9] | Potency [10] | Potency [11] | Potency [12] | Potency [13] | Potency [14] | Potency [15] | Potency [16] | Potency [17] | Potency [18] | Potency [19]

C=C(C)C(=O)OCCOCCOCCOC(=O)C(=C)C
inactive: Potency [1] | Potency [2] | Potency [3] | Potency [4] | Potency [5] | Potency [6] | Potency [7] | Potency [8] | Potency [9] | Potency [10] | Potency [11] | Potency [12] | Potency [13] | Potency [14] | Potency [20] | Potency [17] | Potency [18] | Potency [19]

CC(C)=CCC/C(C)=C/C(=O)O
inactive: Potency [1] | Potency [2] | Potency [3] | Potency [4] | Potency [5] | Potency [6] | Potency [7] | Potency [8] | Potency [9] | Potency [10] | Potency [11] | Potency [12] | Potency [13] | Potency [14] | Potency [20] | Potency [16] | Potency [17] | Potency [18] | Potency [19]
